Growth data for twelve molecules are collected here from PubChem BioAssay (NCI).

The structures appear in SMILES notation. Values joined by “and” are separate entries in the source; they are usually repeats but may differ in a detail not shown here. Equal entries are not always repeated. Compounds without any hit were thinned out: in the full panel of roughly 83,000, 20% have a hit.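 48-hour exposure, single concentration, 96-well plates; percent growth endpoint where 0 means no net growth. Active: below 10.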 Active and inactive are the calls of the source. Where a SMILES comes first, the peptide text is derived from it. The star is where a group is joined. Trt = c1ccc(C(c2ccccc2)(c2ccccc2)*)cc1; Cbz = O=C(OCc1ccccc1)*

What all share (assay): NCI-60 one-dose screen, 48 h (100 = growth as untreated, 0 = no growth, -100 = all killed)
Common to all, as to conditions: 10 µM unless noted

The test system of assay [1] is NCI-H23 lung.
Assay [2] deals with NCI-H226 lung.
For assay [3], the system named is NCI-H322M lung.
Assay [4] concerns HOP-62 NSCLC.
For assay [5], the system named is NCI-H460 lung.
Assay [6] relates to HOP-92 NSCLC.
For assay [7], the system named is NCI-H522 lung.
The test system of assay [8] is A549/ATCC NSCLC.
Assay [9] concerns 786-0 renal.
Assay [10] deals with COLO 205 colon.

For `CC1OC2CC(=O)OC2C2=C1C(=O)c1c(O)cccc1C2=O` (stereo not drawn), the growth is -89.9% (active) in assay [1]; -80% (active) in assay [2]; -29.1% (active) in [3]; -88.2% (active) in [4]; -0.634% (active) in [5]; -92% (active) in [6]. The growth in assay [7] is -89.1% (active); in assay [8], 2.68% (active); in assay [9], -87.9% (active); in assay [10], -87.2% (active).

Consider `S=C(N/N=C/c1ccccn1)Nc1ccccn1`, for which the growth in [1] is 23.8% (inactive); in [2] it was 12.1% (inactive); in assay [3] it was 22.4% (inactive); in assay [4], 13.7% (inactive); in assay [5] it was 2.59% (active); in [6], -2.58% (active). The growth in [7] is -39.9% (active); in assay [8] it was 20.7% (inactive); in assay [9] it was 2.42% (active); in [10] it was 9.1% (active).

Take `CC(C)c1ccc2nc3ccc(C(=O)NCCN4CCN(c5ccccc5)CC4)cn3c(=O)c2c1`: the growth in [1] was 50.5% (inactive); in [2] it was 38.4% (inactive); in assay [3], 86.8% (inactive); in [4] it was 90.9% (inactive); in assay [5], 65.2% (inactive); in [6], 58.1% (inactive). The growth in [7] is 67.4% (inactive); in assay [8], 57.3% (inactive); in [9], 34.4% (inactive); in assay [10] it was 45.8% (inactive).

For the molecule `COC(=O)C(CSC(c1ccccc1)(c1ccccc1)c1ccccc1)NC(=O)C(CC(N)=O)NC(=O)OCc1ccccc1` (stereo not drawn) (Cbz-Asn-Cys(Trt)-OMe; configuration not given here), the growth was 65.4% (inactive) in assay [1]; 71.4% (inactive) in assay [2]; 30.8% (inactive) in [3]; 41.4% (inactive) in assay [4]; 31.2% (inactive) in [5]; 55.7% (inactive) in assay [6]. Moreover, the growth in assay [7] was 51.5% (inactive); in assay [8] it was 41.4% (inactive); in assay [9], 30.7% (inactive); in assay [10], -50.8% (active).

On to `CC(=O)C(=Cc1ccc(C=C(C(C)=O)C(C)=O)cc1)C(C)=O`, for which the growth in [1] was 4.19% (active); in assay [2] it was -14.5% (active); in assay [3], 102% (inactive); in assay [4], 83.2% (inactive); in assay [5], 36.2% (inactive); in assay [6], 81.6% (inactive). For the same molecule, the growth in [7] is -53.9% (active); in assay [8], 84.2% (inactive); in assay [9], 2.51% (active); in assay [10], -70.9% (active).

On to `O=C1NC(=O)/C(=C/C=C/c2ccccc2)S1`, for which the growth is 32.6% (inactive) in assay [1]; 75.8% (inactive) in assay [2]; 51.4% (inactive) in assay [3]; 22.5% (inactive) in [4]; 10.6% (inactive) in assay [5]; 45.2% (inactive) in assay [6]. Also, the growth in assay [7] is 24.4% (inactive); in assay [8], 89.1% (inactive); in assay [9], 1.55% (active); in assay [10] it was 80.7% (inactive).

Consider `Nc1ncnc2c1ncn2C1OC(CO)C(O)C1O` (stereo not drawn), for which the growth in [2] was 105% (inactive) and 82.7% (inactive) and 103% (inactive); in [3], 114% (inactive) and 60.9% (inactive) and 111% (inactive); in [4], 120% (inactive) and 93.4% (inactive) and 95% (inactive); in [5], 113% (inactive) and 43.4% (inactive) and 103% (inactive); in assay [6], 93.4% (inactive) and 100% (inactive) and 89.5% (inactive); in [7], 106% (inactive) and -20.2% (active) and 110% (inactive). Besides, the growth in assay [8] is 106% (inactive) and 97.7% (inactive); in assay [9], 104% (inactive) and 73.7% (inactive) and 100% (inactive); in [10], 121% (inactive) and 100% (inactive).

For `N#CSCC(=O)c1ccc(Cl)cc1`, the growth in assay [1] is 9.41% (active); in assay [2], 65.8% (inactive); in assay [3] it was 71.7% (inactive); in assay [4] it was 45.1% (inactive); in assay [5], 33.5% (inactive); in assay [6] it was -3.98% (active). Also, the growth in assay [7] was 50.6% (inactive); in [8], 87.1% (inactive); in assay [9], 22.3% (inactive); in assay [10], 90.3% (inactive).

As for `CCCCCCCCCCCCCCCC[N+](C)(CCO)Cc1cnc[nH]1` (stereo not drawn), the growth in [1] was -3.12% (active); in assay [2] it was -4.89% (active); in [3] it was 20.3% (inactive); in assay [4] it was -64.2% (active); in assay [5], -93.3% (active); in assay [6] it was -55.8% (active). For the same molecule, the growth was -72.2% (active) in assay [7], -36.1% (active) in assay [8], -40.1% (active) in assay [9] and -100% (active) in [10].

Take `CCN(CC)CC(C)(C)C(=O)/C=C/c1ccc(Cl)c(Cl)c1`: the growth in [1] was 7.58% (active); in assay [2], -15.3% (active); in [3], 22.7% (inactive); in assay [4] it was 46.1% (inactive); in assay [5] it was -9.28% (active); in [6], -3.59% (active). Moreover, the growth was -48.3% (active) in assay [7], 33.3% (inactive) in assay [8], -60.2% (active) in assay [9] and -53.4% (active) in assay [10].

Turning to `COc1cc(/C=C(/C)C[N+](=O)[O-])ccc1O`, the growth is 104% (inactive) in assay [2]; 92.5% (inactive) in assay [3]; 103% (inactive) in [4]; 106% (inactive) in [5]; 98.4% (inactive) in assay [6]; 72% (inactive) in [7]. Also, the growth is 85.9% (inactive) in assay [8], 99.5% (inactive) in assay [9] and 86.8% (inactive) in assay [10].

Take `CC1SC(=S)N(c2ccc(Cl)cc2)C1=O` (stereo not drawn): the growth in assay [1] was 104% (inactive) and 92.2% (inactive); in assay [2], 92.9% (inactive) and 97.2% (inactive); in [3] it was 89.5% (inactive) and 89.8% (inactive); in assay [4], 92.4% (inactive) and 92.7% (inactive); in [5], 100% (inactive) and 108% (inactive); in [6], 77.6% (inactive). Moreover, the growth was 89.8% (inactive) in assay [7]; 93.8% (inactive) and 95.7% (inactive) in [8]; 91.5% (inactive) and 93.1% (inactive) in [9]; 124% (inactive) and 107% (inactive) in assay [10].
